Experimental findings from the supplement of paper PMC11001985 are described below.

Values without a mark were called inactive.

UniProt Q15149, sequence (Q15149 whole entry): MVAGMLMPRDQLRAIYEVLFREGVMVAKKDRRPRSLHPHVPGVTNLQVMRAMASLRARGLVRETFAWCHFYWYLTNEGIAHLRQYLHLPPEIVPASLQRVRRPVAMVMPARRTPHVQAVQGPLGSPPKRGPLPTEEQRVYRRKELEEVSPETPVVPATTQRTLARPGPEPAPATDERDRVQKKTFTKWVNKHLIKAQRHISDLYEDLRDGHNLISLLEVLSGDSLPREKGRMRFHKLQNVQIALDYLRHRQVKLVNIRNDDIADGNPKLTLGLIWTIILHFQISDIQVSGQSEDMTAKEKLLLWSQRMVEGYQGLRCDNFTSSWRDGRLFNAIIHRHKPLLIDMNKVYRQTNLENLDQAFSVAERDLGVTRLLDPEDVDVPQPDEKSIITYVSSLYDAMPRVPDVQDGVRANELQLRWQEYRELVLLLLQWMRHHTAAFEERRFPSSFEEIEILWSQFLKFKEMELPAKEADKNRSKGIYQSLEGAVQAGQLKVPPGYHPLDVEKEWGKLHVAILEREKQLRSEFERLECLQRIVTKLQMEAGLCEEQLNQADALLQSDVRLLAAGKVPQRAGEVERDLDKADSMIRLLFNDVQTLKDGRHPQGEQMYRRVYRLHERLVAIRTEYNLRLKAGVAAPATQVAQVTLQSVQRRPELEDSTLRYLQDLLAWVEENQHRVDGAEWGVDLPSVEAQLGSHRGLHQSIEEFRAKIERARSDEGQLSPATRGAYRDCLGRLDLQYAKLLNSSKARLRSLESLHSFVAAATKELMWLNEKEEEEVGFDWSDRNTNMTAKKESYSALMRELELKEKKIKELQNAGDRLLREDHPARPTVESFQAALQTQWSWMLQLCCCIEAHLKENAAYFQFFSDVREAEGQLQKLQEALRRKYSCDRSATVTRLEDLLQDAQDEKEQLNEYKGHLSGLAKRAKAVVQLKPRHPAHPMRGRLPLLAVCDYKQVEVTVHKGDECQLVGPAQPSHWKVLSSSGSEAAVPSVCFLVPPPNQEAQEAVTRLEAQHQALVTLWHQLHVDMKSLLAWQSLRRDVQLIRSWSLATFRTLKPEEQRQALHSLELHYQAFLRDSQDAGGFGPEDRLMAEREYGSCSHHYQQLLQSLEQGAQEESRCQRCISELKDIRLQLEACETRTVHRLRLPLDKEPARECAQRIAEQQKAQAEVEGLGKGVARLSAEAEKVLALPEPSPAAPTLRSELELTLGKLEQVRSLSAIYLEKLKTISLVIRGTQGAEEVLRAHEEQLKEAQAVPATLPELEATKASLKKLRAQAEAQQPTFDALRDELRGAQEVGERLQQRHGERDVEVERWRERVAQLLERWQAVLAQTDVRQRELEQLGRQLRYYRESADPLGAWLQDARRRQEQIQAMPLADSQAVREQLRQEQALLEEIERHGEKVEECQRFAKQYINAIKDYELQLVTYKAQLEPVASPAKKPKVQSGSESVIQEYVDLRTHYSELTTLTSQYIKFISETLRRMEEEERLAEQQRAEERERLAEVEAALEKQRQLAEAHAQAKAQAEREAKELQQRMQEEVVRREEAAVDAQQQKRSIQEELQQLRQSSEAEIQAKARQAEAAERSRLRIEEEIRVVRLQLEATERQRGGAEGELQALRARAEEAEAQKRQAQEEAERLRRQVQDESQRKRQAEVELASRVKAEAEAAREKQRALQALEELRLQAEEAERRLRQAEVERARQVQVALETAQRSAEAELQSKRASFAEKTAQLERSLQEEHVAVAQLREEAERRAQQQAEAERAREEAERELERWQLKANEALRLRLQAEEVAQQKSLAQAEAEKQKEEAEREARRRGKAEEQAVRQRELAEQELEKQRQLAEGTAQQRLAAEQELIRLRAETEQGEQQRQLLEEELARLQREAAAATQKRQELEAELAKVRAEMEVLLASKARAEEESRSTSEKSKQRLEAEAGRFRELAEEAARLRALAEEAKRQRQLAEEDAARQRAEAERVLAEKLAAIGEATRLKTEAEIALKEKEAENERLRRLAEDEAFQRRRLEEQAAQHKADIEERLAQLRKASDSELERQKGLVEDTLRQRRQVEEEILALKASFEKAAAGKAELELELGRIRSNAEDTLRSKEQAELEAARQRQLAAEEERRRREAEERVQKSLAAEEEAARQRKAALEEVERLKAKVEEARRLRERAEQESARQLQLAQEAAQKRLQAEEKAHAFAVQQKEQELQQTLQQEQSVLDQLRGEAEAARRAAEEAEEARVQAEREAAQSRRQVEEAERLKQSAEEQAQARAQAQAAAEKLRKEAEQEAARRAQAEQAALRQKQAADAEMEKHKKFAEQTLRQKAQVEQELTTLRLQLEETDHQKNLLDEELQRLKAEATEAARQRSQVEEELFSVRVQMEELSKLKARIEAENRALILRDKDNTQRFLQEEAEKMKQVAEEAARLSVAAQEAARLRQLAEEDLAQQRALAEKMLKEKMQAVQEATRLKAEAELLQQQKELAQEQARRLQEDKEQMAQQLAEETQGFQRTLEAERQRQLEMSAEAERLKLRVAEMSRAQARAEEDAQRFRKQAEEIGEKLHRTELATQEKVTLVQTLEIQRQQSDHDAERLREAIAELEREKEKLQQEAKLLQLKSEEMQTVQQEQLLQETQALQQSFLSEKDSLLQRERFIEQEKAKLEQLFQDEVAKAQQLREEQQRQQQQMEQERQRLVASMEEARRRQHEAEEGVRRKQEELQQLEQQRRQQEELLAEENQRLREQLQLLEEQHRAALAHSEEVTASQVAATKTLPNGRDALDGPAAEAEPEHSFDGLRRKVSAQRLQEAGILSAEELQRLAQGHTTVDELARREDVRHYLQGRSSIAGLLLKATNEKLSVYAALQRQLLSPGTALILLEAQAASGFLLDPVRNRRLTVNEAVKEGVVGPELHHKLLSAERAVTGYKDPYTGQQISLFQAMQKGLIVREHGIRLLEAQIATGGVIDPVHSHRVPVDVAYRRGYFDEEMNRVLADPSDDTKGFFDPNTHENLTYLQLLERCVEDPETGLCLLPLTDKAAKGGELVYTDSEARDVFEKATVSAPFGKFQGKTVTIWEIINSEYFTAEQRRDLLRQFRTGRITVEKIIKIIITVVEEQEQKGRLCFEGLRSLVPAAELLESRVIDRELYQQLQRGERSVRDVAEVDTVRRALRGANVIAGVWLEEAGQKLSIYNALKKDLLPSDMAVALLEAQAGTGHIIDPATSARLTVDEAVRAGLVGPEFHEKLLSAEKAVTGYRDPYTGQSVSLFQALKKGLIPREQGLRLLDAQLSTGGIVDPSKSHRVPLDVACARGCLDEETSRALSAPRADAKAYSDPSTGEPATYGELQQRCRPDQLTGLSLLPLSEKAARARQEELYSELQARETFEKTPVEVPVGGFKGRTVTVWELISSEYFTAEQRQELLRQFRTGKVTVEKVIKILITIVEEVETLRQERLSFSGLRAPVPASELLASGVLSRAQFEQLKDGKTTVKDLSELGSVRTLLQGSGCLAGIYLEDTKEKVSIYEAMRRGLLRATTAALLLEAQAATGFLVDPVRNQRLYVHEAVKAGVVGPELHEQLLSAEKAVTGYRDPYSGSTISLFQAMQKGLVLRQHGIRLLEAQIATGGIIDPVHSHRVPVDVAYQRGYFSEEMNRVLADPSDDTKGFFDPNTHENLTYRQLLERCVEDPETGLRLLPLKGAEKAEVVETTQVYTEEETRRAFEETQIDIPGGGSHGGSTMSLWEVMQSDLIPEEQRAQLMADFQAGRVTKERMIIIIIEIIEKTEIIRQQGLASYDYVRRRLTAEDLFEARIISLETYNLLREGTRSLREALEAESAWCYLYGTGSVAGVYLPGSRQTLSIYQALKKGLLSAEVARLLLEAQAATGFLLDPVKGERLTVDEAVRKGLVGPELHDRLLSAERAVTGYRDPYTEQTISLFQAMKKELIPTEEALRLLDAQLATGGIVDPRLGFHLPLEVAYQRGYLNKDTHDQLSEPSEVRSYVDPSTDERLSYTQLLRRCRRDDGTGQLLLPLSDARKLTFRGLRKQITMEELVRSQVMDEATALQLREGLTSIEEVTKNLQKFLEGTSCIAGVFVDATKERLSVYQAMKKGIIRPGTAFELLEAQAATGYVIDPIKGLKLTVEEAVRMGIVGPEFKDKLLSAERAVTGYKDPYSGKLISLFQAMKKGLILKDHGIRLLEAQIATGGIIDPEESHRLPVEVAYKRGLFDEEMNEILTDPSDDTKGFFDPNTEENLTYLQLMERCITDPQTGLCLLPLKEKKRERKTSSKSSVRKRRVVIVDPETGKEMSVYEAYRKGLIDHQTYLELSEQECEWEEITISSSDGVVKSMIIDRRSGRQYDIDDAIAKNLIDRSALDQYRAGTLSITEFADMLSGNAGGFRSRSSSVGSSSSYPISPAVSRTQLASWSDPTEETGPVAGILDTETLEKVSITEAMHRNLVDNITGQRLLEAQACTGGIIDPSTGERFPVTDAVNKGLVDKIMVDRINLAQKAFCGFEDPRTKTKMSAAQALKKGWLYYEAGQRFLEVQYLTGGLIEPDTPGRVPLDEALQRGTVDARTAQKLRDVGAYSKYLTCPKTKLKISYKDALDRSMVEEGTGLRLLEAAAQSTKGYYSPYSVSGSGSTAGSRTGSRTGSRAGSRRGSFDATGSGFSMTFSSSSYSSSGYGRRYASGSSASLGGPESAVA
UniProt P41221, sequence (P41221 whole entry): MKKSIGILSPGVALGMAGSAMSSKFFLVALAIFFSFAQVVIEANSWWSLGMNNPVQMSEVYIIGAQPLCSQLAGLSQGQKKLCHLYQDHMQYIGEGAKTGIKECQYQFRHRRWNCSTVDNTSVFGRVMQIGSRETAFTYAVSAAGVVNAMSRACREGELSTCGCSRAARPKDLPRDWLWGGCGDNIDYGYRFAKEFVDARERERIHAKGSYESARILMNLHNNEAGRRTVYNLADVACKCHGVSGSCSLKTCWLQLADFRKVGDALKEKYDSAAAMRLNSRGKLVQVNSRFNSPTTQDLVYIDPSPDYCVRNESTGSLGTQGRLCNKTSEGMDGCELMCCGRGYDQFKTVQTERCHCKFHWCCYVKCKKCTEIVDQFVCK

Compound in the assay: C#CCNC(=O)CCSSCCC(=O)NCCc1ccc(C=O)c(C=O)c1
Description: lysine labeling ratio R10:1 (500 µM / 50 µM probe), SILAC-ABPP in living cells; higher = lower intrinsic lysine reactivity toward the probe, active = 2 or less. As to conditions: HeLa; probe concentrations 500 vs 50 µM. In short, it runs like this: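 The two probe levels, 50 µM and 500 µM, of an alkyne-tagged, disulfide-linked lysine probe were applied to living light and heavy SILAC HeLa cells in PBS at room temperature, and the labels were run in both forward and reverse orientation. Mixed lysates underwent biotin-azide click chemistry, trypsin digestion, neutravidin capture, DTT release and alkylation before LC-MS/MS on a TIMS-TOF Pro. R is the filtered median high-probe/low-probe MS1 peptide ratio for each lysine, summarised as the median over forward and reverse replicates. Nothing above 20 is reported; such values are set to 20.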
As to UniProt Q8WXI7 (lysine site: K12412), the “lysine labeling ratio R10:1” value is 1.99 (active).

As to “SLC39A6 (lysine site: K249) (UniProt Q13433)”, the “lysine labeling ratio R10:1” value is 3.94.

Take “SPTBN1 (lysine site: K1815) (UniProt Q01082)”: the “lysine labeling ratio R10:1” value is 2.56.

Consider UniProt P62826 (lysine site: K134), for which the “lysine labeling ratio R10:1” value is 4.19.

“CKB (lysine site: K313) (UniProt P12277)”: the “lysine labeling ratio R10:1” value is 1.31 (active).

On to “SPTAN1 (lysine site: K2078) (UniProt Q13813)”, for which the “lysine labeling ratio R10:1” value was 4.25.

For “ENO1 (lysine site: K406) (UniProt P06733)”, the “lysine labeling ratio R10:1” value was 10.

As to UniProt Q15149 (lysine site: K4513), the “lysine labeling ratio R10:1” value was 1.42 (active).

As to “SLC25A5 (lysine site: K105) (UniProt P05141)”, the “lysine labeling ratio R10:1” value is 6.97.

For the target “SPTAN1 (lysine site: K2052) (UniProt Q13813)”, the “lysine labeling ratio R10:1” value is 3.09.

For the target “CSF2RA (lysine site: K108) (UniProt P15509)”, the “lysine labeling ratio R10:1” value was 0.663 (active).

Take “ALCAM (lysine site: K60) (UniProt Q13740)”: the “lysine labeling ratio R10:1” value was 2.97.

With “PLXNB2 (lysine site: K1159) (UniProt O15031)”, the “lysine labeling ratio R10:1” value is 1.75 (active).

Turning to UniProt Q99623 (lysine site: K250), the “lysine labeling ratio R10:1” value was 3.72.

Turning to “ATP1B1 (lysine site: K134) (UniProt P05026)”, the “lysine labeling ratio R10:1” value is 6.75.

In the case of “RPL35A (lysine site: K73) (UniProt P18077)”, the “lysine labeling ratio R10:1” value was 3.82.

Take UniProt P05186 (lysine site: K74): the “lysine labeling ratio R10:1” value is 6.22.

Regarding UniProt P62851 (lysine site: K66), the “lysine labeling ratio R10:1” value was 2.69.

Turning to FBL (lysine site: K84) (UniProt P22087), the “lysine labeling ratio R10:1” value is 3.62.

On to “LTF (lysine site: K320) (UniProt P02788)”, for which the “lysine labeling ratio R10:1” value is 1.48 (active).

UniProt P62913 (lysine site: K178): the “lysine labeling ratio R10:1” value was 3.2.

On to “HNRNPC (lysine site: K98) (UniProt P07910)”, for which the “lysine labeling ratio R10:1” value is 3.25.

As to “EGFR (lysine site: K489) (UniProt P00533)”, the “lysine labeling ratio R10:1” value is 1.31 (active).

Consider “VIM (lysine site: K313) (UniProt P08670)”, for which the “lysine labeling ratio R10:1” value was 10.6.

On to “TSPAN6 (lysine site: K146) (UniProt O43657)”, for which the “lysine labeling ratio R10:1” value is 1.28 (active).

Take “ITGA3 (lysine site: K161) (UniProt P26006)”: the “lysine labeling ratio R10:1” value is 5.16.

With “PAFAH1B1 (lysine site: K54) (UniProt P43034)”, the “lysine labeling ratio R10:1” value is 3.44.

For “EEF2 (lysine site: K445) (UniProt P13639)”, the “lysine labeling ratio R10:1” value is 2.7.

For “CDCP1 (lysine site: K592) (UniProt Q9H5V8)”, the “lysine labeling ratio R10:1” value is 3.49.

In the case of “CRIM1 (lysine site: K171) (UniProt Q9NZV1)”, the “lysine labeling ratio R10:1” value is 2.01.

With UniProt Q15149 (lysine site: K4348), the “lysine labeling ratio R10:1” value is 1.12 (active).

As to “KRT18 (lysine site: K407) (UniProt P05783)”, the “lysine labeling ratio R10:1” value was 8.64.

As to “RPL3 (lysine site: K250) (UniProt P39023)”, the “lysine labeling ratio R10:1” value is 2.54.

Take “LRPAP1 (lysine site: K182) (UniProt P30533)”: the “lysine labeling ratio R10:1” value is 0.73 (active).

As for UniProt Q9H336 (lysine site: K304), the “lysine labeling ratio R10:1” value is 2.33.

“WNT5A (lysine site: K348) (UniProt P41221)”: the “lysine labeling ratio R10:1” value was 1.98 (active).

On to “SDF4 (lysine site: K121) (UniProt Q9BRK5)”, for which the “lysine labeling ratio R10:1” value was 1.36 (active).

In the case of “ECE1 (lysine site: K177) (UniProt P42892)”, the “lysine labeling ratio R10:1” value is 7.91.

Regarding “DSTN (lysine site: K132) (UniProt P60981)”, the “lysine labeling ratio R10:1” value was 1.32 (active).

As to “CCT3 (lysine site: K427) (UniProt P49368)”, the “lysine labeling ratio R10:1” value was 0.772 (active).
